Source: the supplement of paper PMC10849652
Targets with a hit are over-represented here; the source holds about 7,900 in all. About 0.6% of all pairs of compound and target were hits. Values without a mark were called inactive.

What was measured:
Test in all cases: log2 fold change, soluble protein after heating vs DMSO (PISA); higher = thermal stabilisation; K562 cells, 10 uM, 30 min; active = over 0.2 and 3.5 SD of the protein, either way, in both replicates (recomputed)
ZC3H8 = ZC3H8 (UniProt Q8N5P1)
Sequence of ZC3H8 (Q8N5P1 whole entry, looked up): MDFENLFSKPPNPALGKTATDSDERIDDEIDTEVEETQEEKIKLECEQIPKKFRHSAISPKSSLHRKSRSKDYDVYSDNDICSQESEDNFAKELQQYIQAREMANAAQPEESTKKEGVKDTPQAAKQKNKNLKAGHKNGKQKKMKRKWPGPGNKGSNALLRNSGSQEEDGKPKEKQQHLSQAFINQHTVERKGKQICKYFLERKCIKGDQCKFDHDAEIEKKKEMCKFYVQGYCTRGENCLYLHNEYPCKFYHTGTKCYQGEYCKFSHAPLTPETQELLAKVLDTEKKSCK
How it was run: (§1)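 K562 cells at 2×10^6 cells/mL were treated for 30 min with 10 μM compound, and aliquots were heated for 3 min over 48°C-58°C before pooling. Extraction used PBS with 0.5% NP-40 at 4°C, and soluble protein was the supernatant after 21,000xg for 90 min, measured by TMTpro 16plex LC-MS/MS with channel sums equalised. Thermal stability values, relative to control samples and from duplicates, are log2 fold changes.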

ZC3HC1 = ZC3HC1 (UniProt Q86WB0)
Sequence of ZC3HC1 (Q86WB0 whole entry, looked up): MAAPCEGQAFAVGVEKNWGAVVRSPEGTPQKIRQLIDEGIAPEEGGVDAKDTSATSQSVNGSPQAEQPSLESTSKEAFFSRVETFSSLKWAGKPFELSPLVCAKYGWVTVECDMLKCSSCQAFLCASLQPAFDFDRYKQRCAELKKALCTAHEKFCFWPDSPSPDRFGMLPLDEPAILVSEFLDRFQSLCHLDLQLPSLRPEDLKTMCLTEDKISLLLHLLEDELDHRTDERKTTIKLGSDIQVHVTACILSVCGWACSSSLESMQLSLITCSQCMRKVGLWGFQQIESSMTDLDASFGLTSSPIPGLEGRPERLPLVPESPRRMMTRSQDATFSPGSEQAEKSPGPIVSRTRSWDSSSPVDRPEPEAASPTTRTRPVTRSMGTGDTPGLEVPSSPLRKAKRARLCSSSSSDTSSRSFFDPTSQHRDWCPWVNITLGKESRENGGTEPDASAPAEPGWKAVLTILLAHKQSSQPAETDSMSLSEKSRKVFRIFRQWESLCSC
How it was run: as §1

ZCCHC9 = ZCCHC9 (UniProt Q8N567)
How it was run: as §1

ZDHHC17 = ZDHHC17 (UniProt Q8IUH5)
How it was run: as §1

ZDHHC20 = ZDHHC20 (UniProt Q5W0Z9)
How it was run: as §1

ZDHHC5 = ZDHHC5 (UniProt Q9C0B5)
How it was run: as §1

ZDHHC6 = ZDHHC6 (UniProt Q9H6R6)
How it was run: as §1

ZDHHC7 isoform 2 = ZDHHC7 isoform 2 (UniProt Q9NXF8)
Sequence of ZDHHC7 isoform 2 (Q9NXF8 whole entry, looked up, canonical isoform): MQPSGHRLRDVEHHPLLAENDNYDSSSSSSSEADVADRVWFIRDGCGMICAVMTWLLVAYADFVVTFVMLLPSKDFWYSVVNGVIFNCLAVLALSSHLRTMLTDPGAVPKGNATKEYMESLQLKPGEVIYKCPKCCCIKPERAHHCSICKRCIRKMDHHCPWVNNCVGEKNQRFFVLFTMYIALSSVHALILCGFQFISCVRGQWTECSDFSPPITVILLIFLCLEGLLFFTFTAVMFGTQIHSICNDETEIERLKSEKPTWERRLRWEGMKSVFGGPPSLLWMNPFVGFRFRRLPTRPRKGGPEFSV
How it was run: as §1

ZER1 = ZER1 (UniProt Q7Z7L7)
Sequence of ZER1 (Q7Z7L7 whole entry, looked up): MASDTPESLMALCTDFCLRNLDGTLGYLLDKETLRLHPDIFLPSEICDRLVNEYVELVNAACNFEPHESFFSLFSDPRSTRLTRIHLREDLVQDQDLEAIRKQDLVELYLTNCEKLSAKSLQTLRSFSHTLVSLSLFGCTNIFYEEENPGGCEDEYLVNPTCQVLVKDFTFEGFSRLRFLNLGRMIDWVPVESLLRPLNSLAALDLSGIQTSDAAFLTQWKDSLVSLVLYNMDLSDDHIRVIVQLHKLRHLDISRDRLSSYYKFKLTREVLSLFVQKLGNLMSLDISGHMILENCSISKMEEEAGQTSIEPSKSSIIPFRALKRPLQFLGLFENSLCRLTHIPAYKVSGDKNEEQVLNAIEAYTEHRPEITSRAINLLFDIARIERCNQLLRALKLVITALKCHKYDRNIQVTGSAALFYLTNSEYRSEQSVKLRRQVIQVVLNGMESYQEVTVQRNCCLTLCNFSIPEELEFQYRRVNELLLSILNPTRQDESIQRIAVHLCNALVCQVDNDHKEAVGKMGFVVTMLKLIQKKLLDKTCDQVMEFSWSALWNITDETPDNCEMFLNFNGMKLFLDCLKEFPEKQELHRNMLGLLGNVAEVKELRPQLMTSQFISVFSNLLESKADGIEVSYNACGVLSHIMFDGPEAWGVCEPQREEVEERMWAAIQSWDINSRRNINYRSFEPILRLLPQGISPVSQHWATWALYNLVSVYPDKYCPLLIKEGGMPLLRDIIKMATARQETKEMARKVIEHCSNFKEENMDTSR
How it was run: as §1

ZFAND5 = ZFAND5 (UniProt O76080)
Sequence of ZFAND5 (O76080 whole entry, looked up): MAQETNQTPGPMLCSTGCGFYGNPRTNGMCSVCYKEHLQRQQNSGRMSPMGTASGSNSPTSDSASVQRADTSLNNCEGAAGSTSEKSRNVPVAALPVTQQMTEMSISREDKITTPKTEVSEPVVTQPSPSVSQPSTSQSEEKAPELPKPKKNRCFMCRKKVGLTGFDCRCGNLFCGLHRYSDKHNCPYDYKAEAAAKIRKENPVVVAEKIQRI
How it was run: as §1

ZFAND6 = ZFAND6 (UniProt Q6FIF0)
Sequence of ZFAND6 (Q6FIF0 whole entry, looked up): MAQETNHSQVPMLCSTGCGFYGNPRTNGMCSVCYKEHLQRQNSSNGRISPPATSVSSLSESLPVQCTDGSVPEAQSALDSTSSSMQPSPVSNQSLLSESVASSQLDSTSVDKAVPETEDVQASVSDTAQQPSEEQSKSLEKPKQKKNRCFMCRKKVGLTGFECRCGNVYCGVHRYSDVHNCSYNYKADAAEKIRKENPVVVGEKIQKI
How it was run: as §1

ZFP91 = ZFP91 (UniProt Q96JP5)
Sequence of ZFP91 (Q96JP5 whole entry, looked up): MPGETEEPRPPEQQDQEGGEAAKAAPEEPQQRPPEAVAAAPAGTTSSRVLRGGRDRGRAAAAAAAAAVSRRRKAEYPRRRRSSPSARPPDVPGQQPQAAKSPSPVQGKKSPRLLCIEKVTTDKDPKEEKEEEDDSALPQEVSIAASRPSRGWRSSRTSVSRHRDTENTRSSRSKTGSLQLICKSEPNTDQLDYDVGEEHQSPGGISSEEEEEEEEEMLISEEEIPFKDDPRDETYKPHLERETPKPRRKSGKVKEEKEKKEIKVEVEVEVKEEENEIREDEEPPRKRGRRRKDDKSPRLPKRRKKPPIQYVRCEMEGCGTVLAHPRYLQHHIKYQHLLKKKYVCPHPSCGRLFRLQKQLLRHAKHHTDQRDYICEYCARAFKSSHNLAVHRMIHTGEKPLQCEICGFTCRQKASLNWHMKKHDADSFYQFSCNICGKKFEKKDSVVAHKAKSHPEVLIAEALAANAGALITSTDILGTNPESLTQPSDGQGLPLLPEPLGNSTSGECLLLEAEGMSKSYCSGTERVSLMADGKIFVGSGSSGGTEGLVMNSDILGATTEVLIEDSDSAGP
How it was run: as §1

ZFPL1 = ZFPL1 (UniProt O95159)
How it was run: as §1

ZMAT2 = ZMAT2 (UniProt Q96NC0)
How it was run: as §1

ZMYM1 = ZMYM1 (UniProt Q5SVZ6)
How it was run: as §1

ZMYM3 = ZMYM3 (UniProt Q14202)
How it was run: as §1

ZNF143 = ZNF143 (UniProt P52747)
Sequence of ZNF143 (P52747 whole entry, looked up): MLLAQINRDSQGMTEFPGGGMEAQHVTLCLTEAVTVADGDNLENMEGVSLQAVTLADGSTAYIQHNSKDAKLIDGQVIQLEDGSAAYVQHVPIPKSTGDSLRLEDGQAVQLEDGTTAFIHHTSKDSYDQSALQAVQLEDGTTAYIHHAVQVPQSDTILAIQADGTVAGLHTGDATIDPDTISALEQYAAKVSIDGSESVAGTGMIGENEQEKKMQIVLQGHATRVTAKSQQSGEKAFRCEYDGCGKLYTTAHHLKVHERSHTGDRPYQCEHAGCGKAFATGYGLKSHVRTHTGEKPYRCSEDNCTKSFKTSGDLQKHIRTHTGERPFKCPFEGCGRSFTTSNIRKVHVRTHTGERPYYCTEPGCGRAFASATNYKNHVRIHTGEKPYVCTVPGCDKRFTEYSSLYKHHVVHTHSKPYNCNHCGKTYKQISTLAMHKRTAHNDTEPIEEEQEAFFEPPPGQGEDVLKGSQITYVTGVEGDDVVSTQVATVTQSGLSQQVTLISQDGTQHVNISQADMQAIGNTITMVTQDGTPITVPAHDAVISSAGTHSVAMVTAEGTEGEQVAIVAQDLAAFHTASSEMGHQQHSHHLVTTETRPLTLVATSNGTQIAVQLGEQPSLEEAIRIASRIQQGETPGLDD
How it was run: as §1

ZDHHC8 isoform 3 = ZDHHC8 isoform 3 (UniProt Q9ULC8)
How it was run: as §1

ZEB2 = ZEB2 (UniProt O60315)
Sequence of ZEB2 (O60315 whole entry, looked up): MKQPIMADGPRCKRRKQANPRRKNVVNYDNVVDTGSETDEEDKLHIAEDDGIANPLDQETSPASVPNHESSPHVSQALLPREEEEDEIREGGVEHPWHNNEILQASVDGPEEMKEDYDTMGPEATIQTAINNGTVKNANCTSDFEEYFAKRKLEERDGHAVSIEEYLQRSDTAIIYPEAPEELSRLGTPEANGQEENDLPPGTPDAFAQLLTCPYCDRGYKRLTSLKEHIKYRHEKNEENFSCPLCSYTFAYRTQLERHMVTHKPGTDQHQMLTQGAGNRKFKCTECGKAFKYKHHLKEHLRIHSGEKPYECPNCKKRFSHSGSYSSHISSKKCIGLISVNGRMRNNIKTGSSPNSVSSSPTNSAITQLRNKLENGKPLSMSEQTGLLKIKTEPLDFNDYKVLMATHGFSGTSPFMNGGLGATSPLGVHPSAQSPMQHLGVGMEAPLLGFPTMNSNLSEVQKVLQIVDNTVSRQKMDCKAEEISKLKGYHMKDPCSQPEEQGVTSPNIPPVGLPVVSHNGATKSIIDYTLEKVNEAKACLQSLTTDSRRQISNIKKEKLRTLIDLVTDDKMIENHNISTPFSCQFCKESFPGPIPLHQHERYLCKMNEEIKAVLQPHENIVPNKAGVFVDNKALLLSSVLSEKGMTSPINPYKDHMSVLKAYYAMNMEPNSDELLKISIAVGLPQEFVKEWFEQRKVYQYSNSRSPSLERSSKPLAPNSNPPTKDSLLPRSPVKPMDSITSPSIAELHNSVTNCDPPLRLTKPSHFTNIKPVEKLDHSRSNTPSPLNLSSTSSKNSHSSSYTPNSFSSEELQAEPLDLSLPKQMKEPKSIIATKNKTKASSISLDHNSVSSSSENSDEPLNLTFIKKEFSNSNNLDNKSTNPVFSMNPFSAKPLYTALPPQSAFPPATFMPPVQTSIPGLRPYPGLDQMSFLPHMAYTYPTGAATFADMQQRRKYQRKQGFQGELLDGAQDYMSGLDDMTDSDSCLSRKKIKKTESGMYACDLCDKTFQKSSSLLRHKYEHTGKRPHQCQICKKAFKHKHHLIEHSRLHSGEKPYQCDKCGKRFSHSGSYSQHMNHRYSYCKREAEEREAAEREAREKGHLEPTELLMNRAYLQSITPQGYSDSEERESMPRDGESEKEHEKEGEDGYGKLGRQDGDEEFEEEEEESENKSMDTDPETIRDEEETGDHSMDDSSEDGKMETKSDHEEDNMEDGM
How it was run: as §1

ZCCHC17 = ZCCHC17 (UniProt Q9NP64)
Sequence of ZCCHC17 (Q9NP64 whole entry, looked up): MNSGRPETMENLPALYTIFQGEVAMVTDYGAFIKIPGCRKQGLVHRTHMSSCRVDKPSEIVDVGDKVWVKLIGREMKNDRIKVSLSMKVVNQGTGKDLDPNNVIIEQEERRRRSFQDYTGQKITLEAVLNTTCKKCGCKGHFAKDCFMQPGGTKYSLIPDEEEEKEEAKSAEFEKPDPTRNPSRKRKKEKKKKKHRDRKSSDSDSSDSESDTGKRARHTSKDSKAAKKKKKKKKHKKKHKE
How it was run: as §1

Row | SMILES | log2 fold change (ZC3H8) | log2 fold change (ZC3HC1) | log2 fold change (ZCCHC9) | log2 fold change (ZDHHC17) | log2 fold change (ZDHHC20) | log2 fold change (ZDHHC5) | log2 fold change (ZDHHC6) | log2 fold change (ZDHHC7 isoform 2) | log2 fold change (ZER1) | log2 fold change (ZFAND5) | log2 fold change (ZFAND6) | log2 fold change (ZFP91) | log2 fold change (ZFPL1) | log2 fold change (ZMAT2) | log2 fold change (ZMYM1) | log2 fold change (ZMYM3) | log2 fold change (ZNF143) | log2 fold change (ZDHHC8 isoform 3) | log2 fold change (ZEB2) | log2 fold change (ZCCHC17)
1 | CCn1cc(-c2ccnc3[nH]c(-c4cccc(CN(C)C)c4)cc23)c(-c2ccc(NC(=O)N(C)C)cc2)n1 | 0.092 | -0.125 | 0.201 | -0.018 | -0.016 | -0.002 | -0.292 | -0.363 | -0.16 | -0.017 | -0.009 | 0.07 | 0.032 | 0.022 | 0.141 | 0.018 | -0.102 | – | – | –
2 | c1cc(OCCN2CCCCC2)cc(-c2n[nH]c3ccc(-c4nnc[nH]4)cc23)c1 | -0.104 | -0.046 | -0.067 | 0.068 | 0.053 | -0.076 | -0.005 | -0.191 | 0.023 | -0.063 | -0.006 | -0.161 | 0.008 | 0.035 | -0.229 | 0.029 | -0.06 | – | – | –
3 | CCCCN(Cc1ccc(C(=O)NO)cc1)C(=O)Nc1ccccc1 [Nexturastat A] | 0.106 | -0.106 | 0.311 | -0.086 | -0.149 | -0.001 | -0.06 | 0.052 | 0.012 | 0.371 (active) | 0.027 | 0.079 | -0.064 | -0.011 | 0.059 | 0.07 | 0.19 | -0.151 | 0.047 | –
4 | CNC(=O)c1ccc(Nc2ncc(C(F)(F)F)c(NCc3nccnc3N(C)S(C)(=O)=O)n2)cc1 [defactinib] | 0.228 | -0.227 | 0.216 | -0.007 | -0.231 | -0.097 | – | 0.001 | 0.027 | 0.085 | -0.045 | 0.054 | -0.083 | -0.014 | 0.558 (active) | -0.013 | -0.171 | – | 0.019 | 0.149
5 | O=C1NC(=O)C(c2cnc3ccccn23)=C1c1cn2c3c(cc(F)cc13)CN(C(=O)N1CCCCC1)CC2 | 0 | -0.132 | 0.229 | 0.043 | 0.079 | -0.014 | 0.089 | -0.021 | -0.198 | -0.157 | -0.013 | 0.073 | -0.003 | 0.012 | 0.045 | 0.003 | -0.042 | 0.029 | 0.116 | –
6 | CC[C@H](C)[C@H](NC(=O)[C@H]([C@@H](C)CC)N(C)C(C)=O)C(=O)N[C@H](C(=O)N[C@@H](CC(C)C)C(=O)[C@@]1(C)CO1)[C@@H](C)O [epoxomicin] | -0.107 | 0.1 | -0.303 | -0.044 | -0.102 | -0.083 | -0.052 | 0.124 | 0.048 | 0.345 (active) | 0.051 | -0.045 | 0.134 | 0.103 | -0.05 | -0.033 | 0.026 | -0.037 | -0.026 | –
7 | CN1CCN(c2nc(C3=C(c4c[nH]c5ccccc45)C(=O)NC3=O)c3ccccc3n2)CC1 [sotrastaurin] | 0.025 | -0.178 | 0.243 | 0.099 | 0.015 | -0.069 | – | – | 0.078 | 0.11 | 0.13 | 0.105 | 0.003 | -0.088 | 0.027 | 0.027 | -0.031 | – | -0.056 | -0.095
8 | Cn1cncc1[C@@](N)(c1ccc(Cl)cc1)c1ccc2c(c1)c(-c1cccc(Cl)c1)cc(=O)n2C [tipifarnib] | 0.043 | -0.183 | 0.113 | 0.032 | -0.014 | 0.013 | 0.086 | -0.047 | 0.111 | 0.031 | -0.09 | 0.149 | 0.008 | -0.058 | 0.01 | 0.027 | 0.037 | – | 0.045 | –
9 | Cc1ccc(Sc2cncc3sc(C(N)=O)cc23)cc1 | -0.115 | 0.053 | -0.109 | 0.038 | 0.014 | -0.011 | 0.034 | -0.138 | -0.085 | -0.047 | -0.01 | -0.025 | 0.008 | 0.113 | 0.061 | -0.07 | -0.042 | – | -0.012 | –
10 | CC(C)(O)CC(=O)NCCn1ccc2ncnc(Nc3ccc(Oc4cccc(C(F)(F)F)c4)c(Cl)c3)c21 | 0.064 | -0.179 | 0.166 | 0.062 | -0.082 | 0.033 | -0.932 (active) | -0.026 | -0.104 | -0.019 | 0.015 | 0.065 | 0.04 | -0.016 | -0.01 | 0.084 | 0.028 | 0.486 (active) | 0.034 | –
11 | CON(C)C(=O)N1N=C(c2cc(F)ccc2F)S[C@@]1(CCCN)c1ccccc1 [filanesib] | 0.191 | -0.042 | 0.527 (active) | -0.219 | 0.008 | 0.048 | – | – | -0.006 | 0.073 | -0.111 | 0.183 | -0.001 | -0.084 | 0.067 | 0.012 | 0.024 | – | 0.025 | 0.565 (active)
12 | CCCS(=O)(=O)Nc1ccc(F)c(C(=O)c2c[nH]c3ncc(-c4ccc(Cl)cc4)cc23)c1F [vemurafenib] | -0.071 | 0.09 | -0.11 | 0.016 | 0.049 | -0.021 | – | -0.016 | -0.033 | -0.106 | -0.024 | -0.071 | 0.021 | -0.021 | -0.095 | -0.109 | 0.029 | – | 0.256 | -0.396
13 | CCCS(=O)(=O)Nc1ccc(F)c(C(=O)c2c[nH]c3ncc(Cl)cc23)c1F | -0.138 | 0.189 | -0.177 | -0.016 | 0.138 | -0.009 | -0.048 | 0.014 | -0.001 | -0.058 | 0.002 | -0.041 | 0.006 | -0.008 | -0.006 | 0.016 | 0.063 | – | 0.123 | –
14 | c1cn2cc(-c3ccc4cn[nH]c4c3)nc(Nc3ccc(N4CCOCC4)cc3)c2n1 [entospletinib] | -0.034 | 0.005 | 0.168 | 0.059 | -0.02 | 0.071 | -0.058 | 0.027 | 0.036 | 0.128 | 0.019 | 0.011 | 0.034 | -0.116 | 0.174 | -0.043 | 0.015 | – | – | –
15 | NC(=O)c1ccc2nc(-c3ccc(Oc4ccc(Cl)cc4)cc3)[nH]c2c1 | 0.027 | -0.034 | 0.025 | -0.046 | 0.14 | 0.027 | – | 0.022 | -0.311 | -0.013 | 0.003 | 0.017 | 0.055 | 0.019 | -0.135 | -0.02 | 0.039 | – | 0.029 | –
16 | C#Cc1cccc(Nc2ncnc3cc(OCCOC)c(OCCOC)cc23)c1 [erlotinib] | -0.091 | 0.075 | -0.099 | 0.091 | 0.163 | 0.028 | – | 0.09 | 0.086 | -0.028 | 0.024 | -0.004 | -0.022 | -0.017 | 0.14 | 0.042 | 0.021 | – | 0.101 | –
